Compound activity as filed in PubChem.
FBW7 act – human FBW7 E3 ligase activation, primary screen. AlphaScreen FBW7–phospho-cyclin E peptide binding, activator screen. normalized activity (activation), % at 26.1 µM. 0.13% of 650,000 active; in the data active = normalized activity above about 1.9%;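 also: purified mutant Fbw7 with reduced substrate affinity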
Target sequence (Q969H0 whole entry, looked up): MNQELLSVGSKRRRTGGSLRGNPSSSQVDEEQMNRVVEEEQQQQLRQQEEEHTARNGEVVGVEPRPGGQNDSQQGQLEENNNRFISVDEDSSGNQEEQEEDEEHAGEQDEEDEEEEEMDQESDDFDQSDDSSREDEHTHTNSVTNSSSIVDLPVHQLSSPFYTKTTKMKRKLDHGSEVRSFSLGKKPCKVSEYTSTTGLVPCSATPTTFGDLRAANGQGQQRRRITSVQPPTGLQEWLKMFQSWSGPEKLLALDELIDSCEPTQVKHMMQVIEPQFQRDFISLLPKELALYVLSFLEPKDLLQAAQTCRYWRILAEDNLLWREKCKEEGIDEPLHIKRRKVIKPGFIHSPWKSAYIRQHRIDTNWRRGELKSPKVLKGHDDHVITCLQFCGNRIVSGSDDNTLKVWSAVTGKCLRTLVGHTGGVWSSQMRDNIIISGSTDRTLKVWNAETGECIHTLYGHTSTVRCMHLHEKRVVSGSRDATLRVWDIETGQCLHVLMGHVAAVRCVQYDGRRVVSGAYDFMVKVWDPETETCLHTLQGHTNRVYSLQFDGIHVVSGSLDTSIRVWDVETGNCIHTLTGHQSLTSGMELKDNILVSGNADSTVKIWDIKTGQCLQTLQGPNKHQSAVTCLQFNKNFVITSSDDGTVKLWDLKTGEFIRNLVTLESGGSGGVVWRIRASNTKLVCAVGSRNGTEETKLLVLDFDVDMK
TEAD-YAP block – TEAD-YAP interaction inhibition; inhibition, % at 9.12 µM; 1.4% of 640,000 active; HEK-TIYL cells, TEAD-Gal4/YAP UAS-luciferase luminescence; in the data active = inhibition above about 32%;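 also: 0% = median of test compound wells and 100% = reference inhibitor wells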
MITF primary – inhibitors of human MITF; O75030; AlphaScreen MITF homodimerization, bead proximity signal; inhibition, % at 2.6 µM; 0.91% of 650,000 active; AID 1259374; in the data active = inhibition above about 50%;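 also: 0% = vehicle wells with protein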
GPR151 ag – human GPR151 activation | Q8TDV0 | PathHunter beta-arrestin GPR151 cells, luminescence | activation, % at 11.2 µM | 1% of 650,000 active; in the data active = activation above about 4.9%;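 also: 0% = median of compound wells and 100% = cells with positive control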
GPR151 confirm – human GPR151 activation, confirmation screen. 6,700 tested, under 10 active. GPR151 PathHunter beta-arrestin cells, luminescence, 90 min; % of EA-reagent control over plate median. activation, % at 11.2 µM. shares compounds with GPR151 ag;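 active = mean percent activation across replicates above the confirmation screen cutoff of 4.91%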
GPR119 counter – GPR119 activation, counter-screen for GPR151 activators; shares compounds with GPR151 ag; GPR119 PathHunter beta-arrestin cells, luminescence, 90 min; 0 = compound-well median, 100 = enzyme-acceptor control; activation, % at 11.2 µM; 0.3% of 6,700 active;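 active = mean percent activation in the counterscreen above 29.09%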;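 also: counterscreen on off-target GPR119 to flag nonselective hits from the GPR151 activator screen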
Numbers without * were called inactive; nt = not tested or not shown; ! = not active in a repeat. The list is not random: actives were taken first. Their share in the collection is about 3.4%.

SMILES	FBW7 act	TEAD-YAP block	MITF primary	GPR151 ag	GPR151 confirm	GPR119 counter
O=C(CNCCCO)Nc1ccccc1N1CCCCCC1	1.1	-3.9	22.3	-1.0	nt	nt
Cc1ccc(-c2cc(C(=O)NN)[nH]n2)cc1	-0.1	-4.0	14.5	-0.9	nt	nt
CC(=O)c1cccc(NC(=O)c2ccc(C)cc2)c1	-0.1	-35.3	2.1	-1.0	nt	nt
CC(=O)N1CCC(N(C(=O)C2CCN(c3ccc(C(F)(F)F)cn3)CC2)C2CC2)CC1	-0.2	-2.7	16.4	5.5*	-0.6	-3.3
Cc1cccc(C(=O)NCCCN(C)C)c1	0.1	-3.1	-2.3	7.7*	-0.7	-2.1
Cc1cc(NS(=O)(=O)c2ccc(NC(=O)CCCOc3ccccc3)cc2)no1	0.0	1.9	7.5	-0.1	nt	nt
CCCOC(=O)CSC1=C(C#N)C(c2ccc3c(c2)OCO3)CC(=O)N1 (stereo not drawn)	-0.1	0.6	-1.5	3.3	nt	nt
Cc1cc2c(cc1C)C(c1ccccc1C)CC(=O)N2 (stereo not drawn)	0.1	6.4	5.1	0.2	nt	nt
COCCNCC(=O)Nc1ccc(S(=O)(=O)N2CCCC2)cc1	-0.1	-4.5	19.8	-0.4	nt	nt
O=C(Nc1ccc(Cl)cc1)c1cnn2cc(Br)cnc12	0.1	-14.6	-8.1	7.3*	-0.4	-10.3
COC(=O)C1=C(C)N(c2ccc(C(C)C)cc2)C(=O)/C1=C\c1cc(Br)ccc1OC	-0.1	-5.7	-0.2	10.7*	0.2	6.7
CCN(CC1CCCO1)C(=O)Cn1cc(NC(=O)c2ccccn2)cn1 (stereo not drawn)	-0.1	3.8	10.4	0.7	nt	nt
O=C(O)/C=C\C(=O)Nc1ccc([N+](=O)[O-])cc1	-0.2	-2.0	-3.9	8.1*	-0.1	-0.6
O=C(c1ccc2ccccc2c1)N1CCN(c2ccccn2)CC1	-0.2	-1.3	-1.0	2.0	nt	nt
CN1CCC(N(C)Cc2cc([N+](=O)[O-])ccc2O)CC1	-0.2	1.7	10.5	6.0*	0.5	0.6
COC(=O)C1=C(C)N=c2s/c(=C/c3ccc4c(c3)OCO4)c(=O)n2C1c1ccc(OC(C)=O)cc1 (stereo not drawn)	-0.1	7.3	2.8	0.5	nt	nt
CCCCC[C@H](O)/C=C/[C@H]1C(=O)C[C@H](O)[C@@H]1CCCCCCCO	nt	nt	4.3	0.3	nt	nt
CCCOC(=O)c1c(NC(=O)OC)sc2c1CCC(C)C2 (stereo not drawn)	1.2	-4.4	13.1	6.0*	-0.9	-8.4
Fc1ccccc1NC(=S)NCCN1CCOCC1	0.5	-2.5	20.2	-0.3	nt	nt
O=C(Nc1ccc(-c2noc(-c3ccccc3[N+](=O)[O-])n2)cc1)c1ccco1	0.1	-6.8	8.8	-0.3	nt	nt
O=C(Nc1nc2ccc(Br)cc2s1)c1ccccc1Cl	-0.1	-42.2	-1.4	1.2	nt	nt
CC(C)C(NC(=O)C1CCCCC1)C(=O)Nc1ccncc1 (stereo not drawn)	0.1	5.6	-1.7	5.6*	0.3	8.7
COC(=O)CN(c1ccc(Cl)cc1Cl)S(C)(=O)=O	-0.1	5.3	6.4	7.3*	-0.9	-10.8
CCCNC(=O)c1ccc2nc(N3CCN(Cc4ccc5c(c4)OCO5)CC3)sc2c1	0.1	-2.4	12.9	-1.5	nt	nt
COc1ccc(-c2cc(-c3cc(OC)ccc3O)[nH]n2)cc1	-0.7	-45.7	12.2	0.1	nt	nt
SMILES	FBW7 act	TEAD-YAP block	MITF primary	GPR151 ag	GPR151 confirm	GPR119 counter
CCOC(=O)c1ccc(NC(=O)c2sc(NC(=O)c3cccc(Cl)c3)c(C(=O)OCC)c2C)cc1	-0.1	-4.0	3.2	-0.1	nt	nt
O=C(Nc1ccc(-c2nc3ccccc3o2)cc1)c1cc(I)ccc1Cl	0.0	-15.1	7.1	7.4*	-0.4	-5.5
Clc1ccc(-c2noc(CN3CCN(Cc4ccccc4)CC3)n2)cc1	-0.1	6.4	3.1	-0.2	nt	nt
Cc1ccc(C(C(=O)NC2CCCC2)N(C)C)cc1 (stereo not drawn)	0.1	10.2	15.9	-0.7	nt	nt
CCCCNC(=O)C1Cc2ccccc2CN1S(=O)(=O)c1cccs1 (stereo not drawn)	0.2	10.7	-0.8	5.7*	0.2	-5.3
O=C(O)c1c(CNCc2ccccc2)c2ccccc2n1Cc1ccccc1F	0.1	9.9	10.8	-0.2	nt	nt
CC(C)NC[C@H](O)COc1cccc2ccccc12	0.2	1.2	-17.8	8.0*!	1.7	4.6
CCOC(=O)C1=C(C)N=C2SCC(=O)N2C1c1cccc2ccccc12 (stereo not drawn)	0.8	-4.9	-10.1	7.6*	-1.0	-6.0
CC(=O)NC1=NC(=O)/C(=C/c2ccc(OCc3ccc([N+](=O)[O-])cc3)cc2)S1	0.2	1.1	16.5	5.0*	0.5	-4.2
O=c1[nH][n+](-c2ccccc2C(F)(F)F)no1	0.2	-3.2	2.2	0.3	nt	nt
COC(=O)CN1C(=S)N(C)C(=O)/C1=C/c1ccc(OC)c(C)c1OC	-0.4	-2.5	-5.8	0.4	nt	nt
NS(=O)(=O)c1cccc(C(=O)OCC(=O)c2ccccc2)c1	0.0	-38.2	-3.7	-0.8	nt	nt
Cc1sc(NC(=O)c2cc3ccccc3oc2=O)nc1-c1ccc(Br)cc1	0.0	-5.7	-1.9	7.4*	1.9	-2.3
O=C(O)C1CCCN1C(=O)NC1CCCCC1 (stereo not drawn)	0.1	-0.3	12.1	4.9*	0.3	1.5
CCCc1nc2ccccc2c(=O)n1-c1c(C)n(C)n(-c2ccccc2)c1=O	-0.1	-4.5	4.0	6.8*	-0.4	-11.9
CCC1CN(CCC(=O)N(C)Cc2ccc3nccnc3c2)Cc2cc(OC)ccc2O1 (stereo not drawn)	-0.3	8.4	-19.8	0.9	nt	nt
COC(=O)c1ccccc1NC(=O)CSc1nc2ccccc2c(=O)[nH]1	0.0	5.3	1.8	0.1	nt	nt
CC(NC(=O)CSc1nc2ccc(N)cc2s1)c1ccccc1 (stereo not drawn)	-0.2	3.3	-4.0	6.3*	-0.1	-2.1
Cc1nc(N2CCC(C(N)=O)CC2)c2c(-c3cccs3)csc2n1	0.1	-0.5	9.2	5.4*	-0.1	5.2
O=C(Nc1ccc2oc(-c3cccc4c(Br)cccc34)nc2c1)c1cc([N+](=O)[O-])ccc1Cl	0.0	-6.1	15.3	-2.0	nt	nt
CSCCC(C)N1CCC(Oc2ccc(C(=O)NCc3ccncc3)cc2)CC1 (stereo not drawn)	0.0	5.7	6.2	5.0*	-0.9	6.9
CCOC(=O)c1cc2c(c(CSc3nc4ccccc4c(=O)n3Cc3ccc4c(c3)OCO4)c1)OCOC2	-0.1	-7.5	-6.8	4.9*	2.6	9.6
Cc1cccc(NC(=O)CN(c2ccc(Br)c(C)c2)S(C)(=O)=O)c1	0.2	2.5	11.3	10.1*	0.2	-4.4
Cc1nc(C)c(C(=O)Nc2ccc(Cl)cc2)o1	0.0	-2.6	7.5	1.6	nt	nt
Cc1cc(OCCCNCCN(C)C)ccc1[N+](=O)[O-]	-0.2	-5.7	-3.5	5.4*	-0.3	-10.5
CC(NC(=O)c1ccc(S(=O)(=O)N2CCCCC2)cc1)C12CC3CC(CC(C3)C1)C2 (stereo not drawn)	0.0	-0.6	-11.4	-0.1	nt	nt
